High-throughput results as filed in PubChem.
In the library only some 2% were active in any assay of this set; here they are far more common.
Jurkat NFkB inh = lowers PMA/ionomycin-induced NF-kB signal in Jurkat cells. AID 435003. PMA/ionomycin-induced NF-kB luciferase reporter, luminescence. 330,000 tested, 0.53% active. inhibition, % at 4 µM; in the data active means inhibition above about 50%
Calb FLC = affects C. albicans growth with fluconazole; C. albicans CaCi-2 (fluconazole-resistant clinical isolate) + fluconazole, Alamar Blue growth, 48 h; growth inhibition, % (no concentration beside the values); 300,000 tested, 0.57% active; AID 1979;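 active means growth inhibition above about 58% in most replicates, limit read from the data, passing the limit was not always enough; inconclusive means exactly half the replicates above a set limit; inactive means most replicates below a set limit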;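 further: all wells also contain fluconazole at 8 µg/ml as a sub-toxic cotreatment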
Beta cell apopt = blocks beta cell apoptosis; INS-1E cytokine-induced death, ATP luminescence, 48 h; percent of positive-control rescue, neutral wells zero; protection from apoptosis, % (test concentration not listed); 300,000 tested, 0.8% active;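 active means Every replicate reaches about 75%, or at least half do and their mean reaches it too, limit read from the data; inconclusive means At least half of replicates reach the limit but their mean does not; inactive means Under half of replicates reach the limit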;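 further: higher means more ATP so stronger rescue from cytokine killing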
Shn3 3UTR inh = reduces Shn3 3'UTR luciferase signal in osteoblasts | Clone20 osteoblast Shn3 3'UTR firefly luciferase, 24 h | AID 588674 | 360,000 tested, 0.52% active | inhibition, % at 12.5 µM;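 active means mean inhibition of at least 75% with every replicate also reaching 75%; inconclusive means mean inhibition at least 75% but some replicate below; inactive means mean inhibition below 75%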
697 NFkB inh = inhibitors of the PMA/ionomycin-induced NF-kB reporter in 697 B cells; 330,000 tested, 0.33% active; 697 B-cell NF-kB luciferase reporter, 16 h; inhibition, % at 4 µM; in the data active means inhibition above about 35%
Jurkat NFkB conf = inhibitors of the PMA/ionomycin-induced NF-kB reporter in Jurkat cells, retest. shares compounds with Jurkat NFkB inh. Jurkat NF-kB luciferase, 16 h. inhibition, % at 4 µM. 2,700 tested, 27% active. AID 435020;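 active means inhibition reaching about 45% at 4 µM in either replicate, limit read from the data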
Numbers stand for hits; . = inactive; ? = inconclusive; / = no result shown.

SMILES | Jurkat NFkB inh | Calb FLC | Beta cell apopt | Shn3 3UTR inh | 697 NFkB inh | Jurkat NFkB conf
CC(C)c1ccc(NC(=O)CN2C(=O)NC(C)(C3CC3)C2=O)cc1 (stereo unspecified) | . | / | . | . | . | /
O=C(c1ccccc1-c1ccccc1)N1CCN(c2ccccn2)CC1 | 68.7 | . | . | . | . | .
O=C(COc1ccccc1)NNc1nc2c(F)cc(F)cc2s1 | . | . | . | . | . | /
Cc1ccc(S(=O)(=O)N2C[C@H]3C(=O)C[C@@H](c4ccccc4)N(S(=O)(=O)c4ccc(C)cc4)[C@H]3C[C@H]2c2ccccc2Cl)cc1 | / | / | / | . | / | /
Cc1ccccc1Cn1nnc2c1C(=O)c1ccccc1C2=O | . | . | / | . | . | /
O=C(N/N=C/c1ccccc1Cl)c1[nH]c2ccc(Br)cc2c1-c1ccccc1 | 64 | ? | . | . | . | 54
C=C1C(=O)O[C@H]2C[C@]3(C)C([C@@H](OC(=O)/C(C)=C/C)[C@H]12)[C@](C)(O)CC[C@H]3O (stereo partly specified) | . | . | . | . | . | /
O=C(Nc1nc2ccccc2[nH]1)c1cccc(Cl)c1 | . | . | / | . | . | .
O=C(NCc1ccc(Cl)cc1)c1cc([N+](=O)[O-])ccc1Cl | 60 | . | . | . | . | .
CC1=CC(=O)C(C(C)C)=C/C1=N/OS(=O)(=O)c1ccccc1 | 81 | ? | 105 | . | . | .
Cc1cc(=O)[nH]c(NN=Cc2cc(Br)ccc2O)n1 | / | / | / | . | / | /
Cc1cc(C)nc(Nc2nc3ccccc3s2)n1 | . | . | . | . | . | /
O=C1c2cccc3cc([N+](=O)[O-])cc(c23)C(=O)N1CCN1CCCC1 | 86 | ? | / | 94 | . | 57
COc1ccc2oc(C(=O)Nc3ccccn3)c(C)c2c1 | . | . | . | . | . | .
CCN(CC)S(=O)(=O)c1ccc(O)c(C(=O)OCC(=O)N2CCCc3ccccc32)c1 | / | / | / | . | / | /
O=S(=O)(c1cc(F)ccc1F)N1CCN(c2ncnc3ccccc23)CC1 | 60 | / | 104 | 88 | . | 58
Cc1nc2ccccc2nc(C)c1=NOCc1cccc(Cl)c1 | . | . | . | . | . | /
CCN(CC)c1ccc(/C=N/Nc2nc(C)cc(=O)[nH]2)c(O)c1 | 59 | 102 | . | . | . | .
CCCCNC(=O)C1(C)CCN1C(=O)c1cc(-c2cccs2)oc1C (stereo unspecified) | / | / | / | . | / | /
Cc1cccc(/C(N)=N/OC(=O)N2c3ccccc3Sc3ccccc32)c1 | . | . | . | . | . | /
CCN(CC)CCNC(=O)C1(O)c2cc(Br)ccc2NC(=O)N1c1ccccc1 (stereo unspecified) | . | . | . | . | . | /
CCN(CC)S(=O)(=O)c1cc(NC(=O)CNc2cccc(S(=O)(=O)N3CCCC3)c2)ccc1C | 57 | . | 89 | 91 | . | 60
COc1ccc(/C=N/NC(=O)c2[nH]c3ccc(Br)cc3c2-c2ccccc2)c(C(=O)O)c1OC | . | . | . | . | . | /
COc1cc(-c2noc(C)c2/C=C/c2ccc(N)cc2)cc(OC)c1OC | 58.4 | . | . | . | . | .
Cc1ccc(-n2c(SCC(=O)O)nc3sc4c(c3c2=O)CCCC4)cc1 | . | . | . | . | . | /
SMILES | Jurkat NFkB inh | Calb FLC | Beta cell apopt | Shn3 3UTR inh | 697 NFkB inh | Jurkat NFkB conf
C/C(=N\NC(=O)c1cccc(Br)c1)c1ccccn1 | 92 | . | 105 | ? | . | .
Cc1ccc(S(=O)(=O)N2CCC(C(=O)OCC(=O)NCc3cccc(Cl)c3)CC2)cc1C | . | / | . | . | . | /
O=C(c1cn(Cc2ccccc2)nc1-c1ccccc1)N1CCN(c2ccccn2)CC1 | 53.0 | / | . | . | . | .
c1ccc(-c2nnc(-c3ccccn3)c(-c3ccccn3)n2)nc1 | . | . | . | . | . | /
O=C(CN(C(=O)CCC(=O)Nc1ccccn1)c1ccc(F)cc1)NCCc1ccccc1 | . | . | . | . | . | /
O=C(N/N=C/c1c(O)n(Cc2ccccc2)c(=O)c2ccccc12)c1cccnc1 | . | . | . | . | . | /
COc1cc(-c2noc(C)c2C#Cc2ccc(N)cc2)cc(OC)c1OC | . | . | . | . | . | /
Cn1cc(/C=N/n2cnc3scc(-c4ccccc4)c3c2=O)c2ccccc21 | 63 | . | . | . | . | .
NC(N)=N/N=C/c1ccc(OS(=O)(=O)c2ccccc2)cc1 | 50.1 | . | . | . | . | .
O=C(/C=C/c1cnc2ccccc2n1)NC12CC3CC(CC(C3)C1)C2 | . | . | . | . | . | .
COc1ccccc1-c1cc(C(F)(F)F)nc(S(=O)(=O)CCCC(=O)NC(C)C)n1 | . | . | . | . | . | /
Oc1c(-c2cc(-c3ccco3)[nH]n2)ccc2ccccc12 | . | . | . | . | . | .
COC(=O)c1ccc(Oc2cc(C)nc(SC)n2)cc1 | 55 | . | . | . | . | .
COc1ccc(OCc2cc(C(=O)NC3Cc4ccccc4C3)no2)c(Cl)c1 | 55 | . | . | . | . | .
CCN(CC)c1ccc(-c2sc(Nc3ccccc3)n[n+]2-c2ccc(F)cc2)cc1 | . | . | . | . | . | /
Cc1c(Cl)cccc1NC(=O)CSc1nncn1-c1ccccn1 | . | . | . | . | . | /
CCN(CC)S(=O)(=O)c1ccc(N/N=C/c2ccc(O)cc2O)nc1 | 50.6 | 90.6 | . | ? | . | .
CC(=NNC(=S)Nc1ccc(C)cc1)c1ccccn1 | / | / | / | . | / | /
C/C(=N\N=C(N)N)c1ccc(Cl)cc1Cl | . | . | . | . | . | /
O=C(c1cc(-c2ccncc2)nc2ccccc12)N1CCN(c2ccccn2)CC1 | 57.2 | . | . | . | . | .
CCCCc1cc(=O)oc2c(CN(C)C)c(O)ccc12 | . | . | / | . | . | /
CC1(C)CC(=O)C2=C(C1)OC1=C(C(=O)CC(C)(C)C1)C2c1ccc(O)c([N+](=O)[O-])c1 | . | . | . | . | . | /
CC(C)(C)c1ccc(C(=O)O/N=C(\N)c2ccccn2)cc1 | 59 | . | . | . | . | 86
COc1ccc(-c2cn3c(C)c(C(=O)N4CCCc5ccccc54)sc3n2)cc1 | . | . | . | . | . | /
COc1ccc(OC)c(S(=O)(=O)Nc2cc(OC)c(Cl)cc2OC)c1 | . | . | . | . | . | /
SMILES | Jurkat NFkB inh | Calb FLC | Beta cell apopt | Shn3 3UTR inh | 697 NFkB inh | Jurkat NFkB conf
Cc1c(C(=O)N2CCOCC2)[nH]c2c1C(=O)CC(c1ccccc1Cl)C2 (stereo unspecified) | 52 | . | . | . | . | 48
CCOC(=O)N=Nc1c2ccccc2c2nc3no[nH]c3nc12 | 60 | 112 | / | 100 | . | 98
C/C(=N\NC(=O)c1ccc(Cl)c(Cl)c1)c1ccccn1 | 98 | . | 93 | 91 | . | 53
CC1CCc2sc(C(=O)N3CCN(c4ncccn4)CC3)cc2C1 (stereo unspecified) | . | . | . | . | . | /
CN(Cc1ccccc1)C(=O)c1cccc(NC(=O)Cc2cccc(NC(=O)C3CCN(C(=O)C4CCC4)CC3)c2)c1 | / | / | / | . | / | /
N#CCC(CNc1ncc(C(F)(F)F)cc1Cl)OC(=O)c1ccc(Cl)cc1Cl (stereo unspecified) | 70 | . | . | . | . | .
CC(=O)c1cccc(NC(=O)c2nc(-c3ccccc3)oc2C)c1 | . | . | . | . | . | /
COc1ccc(S(=O)Cc2ccc(C(=O)N3CCN(c4cccc(C)c4C)CC3)o2)cc1 (stereo unspecified) | 51 | . | . | . | . | .
N#CCC(=O)N/N=C/c1ccc(Cl)cc1 | . | . | . | . | . | /
